According to the supplement of paper PMC12808144:
Values without a mark were called inactive.

Tested on: NHEM-hTERT
Assay: cell viability relative to DMSO control (fraction of DMSO control); higher = less cytotoxic, active = 0.5 or less
Conditions: 1 µM; 120 h
How it was run: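 Cells in 40 µl per well went into 384-well plates pre-spotted acoustically with a TargetMol library of 315 approved anti-cancer drugs, each at 1 µM in duplicate, for 120 h. Seeding was 2500/well for NHEM-hTERT immortalized melanocytes and 1500/well for patient-derived Mel-DCC-11 and its resistant subline Mel-DCC-11-R, which was run alone and with 8 µM of its selecting drug. Luminescence was read with ATPlite 1step. Viability was normalised to vehicle-treated controls and averaged over duplicates.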

Row | SMILES | cell viability
1 | CC[C@@H]1C(=O)N(C)c2cnc(Nc3ccc(C(=O)N[C@H]4CC[C@H](N5CCN(CC6CC6)CC5)CC4)cc3OC)nc2N1C(C)C [Volasertib] | 0.872
2 | COc1cc(Nc2c(C#N)cnc3cc(OCCCN4CCN(C)CC4)c(OC)cc23)c(Cl)cc1Cl [Bosutinib] | 1.12
3 | Oc1cc(O)cc(/C=C/c2ccc(O)c(O)c2)c1 [Piceatannol] | 1.09
4 | C[C@H]1O[C@@H](n2cc(F)c(=O)[nH]c2=O)[C@H](O)[C@@H]1O [Doxifluridine] | 0.863
5 | CC(=O)O.CC(C)C[C@H](NC(=O)[C@@H](COC(C)(C)C)NC(=O)[C@H](Cc1ccc(O)cc1)NC(=O)[C@H](CO)NC(=O)[C@H](Cc1c[nH]c2ccccc12)NC(=O)[C@H](Cc1cnc[nH]1)NC(=O)[C@@H]1CCC(=O)N1)C(=O)N[C@@H](CCCN=C(N)N)C(=O)N1CCC[C@H]1C(=O)NNC(N)=O [Goserelin acetate] | 1.07
6 | CC1(C)CCC(C)(C)c2cc(NC(=O)c3ccc(C(=O)O)cc3)ccc21 [Tamibarotene] | 1.09
7 | CC=Cc1ccc(OC)cc1 (stereo in doubt) [cis-Anethol] | 0.759
8 | CC[C@@]1(O)C(=O)OCc2c1cc1n(c2=O)Cc2cc3cc(O)ccc3nc2-1 [10-Hydroxycamptothecin] | 0.731
9 | COc1cc(NS(C)(=O)=O)ccc1Nc1c2ccccc2nc2ccccc12 [Amsacrine] | 0.72
